Compounds without any hit were thinned out: in the full panel of roughly 79,000, 15% have a hit. Rule as the data show it: active = growth inhibition above about 70%; inactive = the rest.
Columns and labels:
[1] = NCI Yeast Anticancer Drug Screen. Data for the rad50 strain (AID 155);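 also: 0% = growth of vehicle-only cultures of the same strain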; settings: S. cerevisiae rad50 strain growth inhibition; at 50.0 µM; active compounds read high
Outline: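 Relative growth inhibition (compound vs vehicle) was measured in yeast with a defined repair-gene alteration.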

[2] = NCI Yeast Anticancer Drug Screen. Data for the mec2-1 strain (AID 157); settings: S. cerevisiae mec2-1 strain, at 50.0 µM, active compounds read high
Outline: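 Test agents were screened against the mec2-1 yeast strain, with defined DNA repair or cell cycle alteration. Growth was scored as inhibition against vehicle-only controls.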

[3] = NCI Yeast Anticancer Drug Screen. Data for the sgs1 mgt1 strain (AID 161);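 also: 0% = growth of cultures given vehicle only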; settings: S. cerevisiae sgs1 mgt1 strain, at 50.0 µM, active compounds read high
Outline: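 Inhibition of yeast growth, normalised to vehicle-treated controls, is reported for a strain bearing genetic alterations in DNA damage repair.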

[4] = NCI Yeast Anticancer Drug Screen. Data for the cln2 rad14 strain (AID 165);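 also: 0% = growth equal to vehicle treated cultures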; settings: S. cerevisiae cln2 rad14 strain, at 50.0 µM, active compounds read high
Outline: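 Growth of compound-exposed yeast (cln2 rad14 genotype) measured and expressed as inhibition relative to vehicle.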

[5] = NCI Yeast Anticancer Drug Screen. Data for the bub3 strain (AID 167); settings: S. cerevisiae bub3 mutant strain, at 50.0 µM, active compounds read high
Outline: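 Screening used yeast with an engineered genetic alteration affecting cell cycle control. Compound-exposed cultures were compared with vehicle cultures, and reduced growth was taken as inhibition.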

[6] = NCI Yeast Anticancer Drug Screen. Data for the mlh1 rad18 strain (AID 175); settings: S. cerevisiae mlh1 rad18 strain growth inhibition; at 50.0 µM; active compounds read high
Outline: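 In this whole-cell yeast screen, a strain with altered DNA damage repair is challenged with compound, and its growth is measured against matched vehicle-treated controls.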

Measured: growth inhibition

CC1CCC(C(C)C)C(NC(=O)c2cccnc2)C1 (stereo not given)
inactive: [1] 8.3% | [2] -7.45% | [3] -2.75% | [4] 13.9% | [5] 14.4% | [6] 8.75%

O=c1[nH]nc(-c2ccccc2)n1-n1cccc1
inactive: [1] -9.25% | [2] -26.1% | [3] -5.95% | [4] -3.6% | [5] -12.3% | [6] -6.25%

COc1c(OC2OC(CO)C(O)C(O)C2O)cc2c(c1OC)-c1ccc(OC)c(=O)cc1C(NC(C)=O)CC2 (stereo not given)
inactive: [1] 13.8% | [2] 8.75% | [3] 10.8% | [4] 11.7% | [5] 19% | [6] 20.4%

CC(=O)Nc1c(Cl)c(Cl)c2c(c1Cl)Cc1cc([N+](=O)[O-])ccc1-2
inactive: [1] 9.2% | [2] -12.8% | [3] 7.6% | [4] -9.1% | [5] 3.15% | [6] 2.1%

NC(=O)[C@H]1CC2CCC1C2 (stereo not given in full)
inactive: [1] 6.75% | [2] -1.75% | [3] 3.4% | [4] 5% | [5] 11.3% | [6] 6%

Cc1ccc(C(=O)Nc2ccc(CP(=O)(O)O)cc2CP(=O)(O)O)cc1NC(=O)Nc1cc(C(=O)Nc2ccc(CP(=O)(O)O)cc2CP(=O)(O)O)ccc1C
inactive: [1] -10.8% | [2] -5.45% | [3] -12.1% | [4] -0.25% | [5] 0.4% | [6] 9.65%

N#CC(C(=N/NC(N)=S)/C(=N\NC(N)=S)C(C#N)c1ccccc1)c1ccccc1 (stereo not given)
inactive: [1] -34.5% | [2] -5.35% | [3] -30.8% | [4] -8.25% | [5] -14.2% | [6] -15.7%

CCCCNC(=O)CSc1cc(Cl)c(Cl)cc1Cl
inactive: [1] 15.2% | [2] 9.1% | [3] 16.6% | [4] 19.1% | [5] 25.6% | [6] 13.2%

CC(=O)OCCN(C)C
inactive: [1] 3.4% | [2] -1.85% | [3] -16% | [4] 8.5% | [5] -19.4% | [6] -10.4%

CC/C=C\CCOC(=O)C1OC1c1ccccc1 (stereo not given)
inactive: [1] 8.15% | [2] 17.3% | [3] -8.75% | [4] 10.9% | [5] 0% | [6] 1.5%

CCN(CC)c1cc2oc(=O)cc(C)c2cc1NC(=O)c1cc([N+](=O)[O-])cc([N+](=O)[O-])c1
inactive: [1] -0.6% | [2] -0.7% | [3] -2.1% | [4] -0.4% | [5] 0% | [6] 15.3%

N=c1ccc([N+](=O)[O-])cn1O
inactive: [1] 13.4% | [2] 11.7% | [3] -2% | [4] -41.5% | [5] -2.8% | [6] 1.95%

C1CCC(c2nn[nH]n2)CC1
inactive: [1] 2.3% | [2] -7.05% | [3] 3.25% | [4] 11.7% | [5] 8.05% | [6] 1%

C/C=C/[C@@H]1[C@H]2C(=O)[C@]3(Cl)[C@@H](/C=C/C)[C@@H]3C(=O)[C@@]12Cl
inactive: [1] 5.05% | [2] 6.1% | [3] 6.45% | [4] 12.8% | [5] 10% | [6] 29.6%

O=C(C[n+]1ccncc1)c1ccccc1
inactive: [1] -20.8% | [2] -18.7% | [3] -6.35% | [4] -6.25% | [5] -10.2% | [6] 2.65%

N#Cc1c(-c2ccc(Cl)cc2)cn2c1[nH]c(=O)c1c3c(sc12)CCCC3
inactive: [1] 13.2% | [2] 10.2% | [3] 0.15% | [4] -6.8% | [5] -4.25% | [6] 1.35%

CCCCNC1(N(C)C)N=C(N(C)C)N=C(N(C)C)O1 (stereo not given)
inactive: [1] -2.2% | [2] -1.4% | [3] -1.05% | [4] 17.8% | [5] 8.35% | [6] -0.45%

O=C(CCN1C(=O)c2ccccc2C1=O)c1cnc[nH]1
inactive: [1] 13.8% | [2] 16.9% | [3] 13.4% | [4] -4.5% | [5] 2.6% | [6] 10.4%

CCOC(=O)/C(C=Nc1c(C)n(C)n(-c2ccccc2)c1=O)=C(/C)O
inactive: [1] 19.7% | [2] 10.7% | [3] 11.7% | [4] 27.5% | [5] 10.8% | [6] 23.6%

COc1cccc(N2C(Cl)C(=O)C2c2c[nH]c3ccccc23)c1 (stereo not given)
inactive: [1] -31.4% | [2] -37.2% | [3] -47.6% | [4] -23.1% | [5] -28.9% | [6] -47%

O=C1OC(c2ccc([N+](=O)[O-])cc2)=N/C1=C\c1cc(Br)ccc1O
inactive: [1] 52.8% | [2] 28.5% | [3] 49.7% | [4] 64.3% | [5] 50.4% | [6] 35%

Nc1ncnc2c1ncn2CCCCC(=O)O
inactive: [1] -17.1% | [2] -12.2% | [3] -23.6% | [4] -2.1% | [5] -53% | [6] -15.3%

CNc1ccc([N+](=O)[O-])cc1C(=O)OC
inactive: [1] 8% | [2] -6.1% | [3] -8.55% | [4] -46.2% | [5] -22.9% | [6] 22.9%

CC(C)(C)C(=O)C[n+]1ccccc1
inactive: [1] 3.85% | [2] -6.45% | [3] 8.45% | [4] -15% | [5] 5.35% | [6] 15.2%

Cc1ccccc1NC(=O)Oc1ccc2c(C)cc(=O)oc2c1
inactive: [1] -3% | [2] 12.2% | [3] 14.4% | [4] -17.2% | [5] 14.3% | [6] 24.9%

COc1ccc(/C=N/NS(=O)(=O)c2ccc(/C=C3\NC(=O)N(C)C3=O)cc2)cc1
inactive: [1] -10.5% | [2] 22.1% | [3] -21.9% | [4] 6.5% | [5] -23.7% | [6] 27.1%

CCOc1ccc(CN(CCN2CCCCC2)c2ccccn2)cc1
inactive: [1] 26.6% | [2] 9.45% | [3] 23.4% | [4] -7.4% | [5] 11.5% | [6] 24.1%

Cc1cc(=O)oc2cc3c(cc12)Oc1ccccc1O3
inactive: [1] -6.85% | [2] -11.2% | [3] -0.95% | [4] 3.5% | [5] 5.8% | [6] -5%

O=[N+]([O-])c1ccc(S(=O)(=O)N/N=C/c2ccco2)cc1
inactive: [1] 14.6% | [2] 5.95% | [3] 0.9% | [4] 9.75% | [5] 13.2% | [6] 23.9%

CC1Oc2c(c(=O)oc3ccccc23)[C@@]1(C)CC1C[C@H](C)C(=O)O1 (stereo not given in full)
inactive: [1] 31.6% | [2] 25.9% | [3] 35.2% | [4] 11.5% | [5] 11.4% | [6] 39.1%

Cc1ccc2cc(C)c(C)cc2c1
inactive: [1] 30.6% | [2] -3.35% | [3] -10.8% | [4] 16.1% | [5] -2.6% | [6] 12.8%

CCCCc1c2c(nc3c1CCCC3=O)C(=O)CCC2
inactive: [1] -11.3% | [2] -1.95% | [3] -14.7% | [4] 2% | [5] -2.45% | [6] -9.15%

CC1=NC(=O)C(C)(c2ccccc2)N1CCc1ccccc1 (stereo not given)
inactive: [1] -0.05% | [2] 8.4% | [3] -8.75% | [4] -16.9% | [5] -10.6% | [6] -28.6%

CC(=O)O[C@@H]1[C@H]2O[C@H]2[C@H]2O[C@@]2(COC(=O)c2ccccc2)[C@H]1OC(C)=O
inactive: [1] 12.8% | [2] -25.2% | [3] 24.4% | [4] -6% | [5] 0.75% | [6] -38.5%

O=C(O)/C=C\C(=O)Nc1ccc(S(=O)(=O)Nc2nccs2)cc1
inactive: [1] -0.8% | [2] -3.45% | [3] -15.2% | [4] 2.6% | [5] 1.6% | [6] -10.1%

Cc1ccc(S(=O)(=O)OC2CCC3(C)C(=CCC4C3CCC3(C)C(C(C)CCCC(C)C)CCC43)C2)cc1 (stereo not given)
inactive: [1] 51.8% | [2] 26.8% | [3] 49.8% | [4] 10.8% | [5] 2.5% | [6] 37.5%

COc1ccc(C2=NNC(=O)OC2c2ccccc2)cc1 (stereo not given)
inactive: [1] 29.1% | [2] 16.9% | [3] 28.2% | [4] -29.6% | [5] 26.3% | [6] 28.9%

COc1cc(C(=O)NC2CCc3cc(OC)c(OC)c(OC)c3-c3ccc(OC)c(=O)cc32)cc(OC)c1OC (stereo not given)
inactive: [1] 26.4% | [2] -9.65% | [3] 3% | [4] 12.2% | [5] 0.05% | [6] 5.35%

c1ccc(CCc2ccccn2)nc1
inactive: [1] 22.9% | [2] 0.8% | [3] -13.6% | [4] 7.2% | [5] 9.5% | [6] 1.45%

CCCCC1C/C=C/C=C/C=C/C=C/C(OC2OC(C)C(O)C(N)C2O)CC2OC(O)(CC(O)CC3OC3/C=C/C(=O)O1)CC(O)C2C(=O)O (stereo not given)
inactive: [1] 30.6% | [2] 9.5% | [3] 2.75% | [4] 17.6% | [5] -1.7% | [6] 11.2%

Source: PubChem BioAssay (NCI)
